Source: PubChem BioAssay (EPA / NIEHS)
Values joined by “and” are separate entries in the source; they are usually repeats but may differ in a detail not shown here. Equal entries are not always repeated. Inconclusive results are not listed. The source holds several records for some structures; these can differ, active in one and inactive in another. Active and inactive are the calls of the source. How the source made its calls: active means hit-call score of the fitted dose curve at least 0.9, where 1 is the maximum; inconclusive means response in the unintended direction; inactive means score below 0.9.

system: rabbit Platelet Activating Factor Receptor (PAF), gene 100354046; assay: NVS_GPCR_rabPAF: NovaScreen (NVS) G Protein-Coupled Receptor Assay for rabbit Platelet Activating Factor Receptor (PAF) (AID 2283287)
Procedure: (§1) NVS_GPCR_rabPAF is a biochemical, single-readout assay that uses extracted gene-proteins from Rabbit platelets in a tissue-based cell-free assay. Measurements were taken 1 hour after chemical dosing in a 48-well plate.NVS_GPCR_rabPAF is one of one assay component(s) measured or calculated from the NVS_GPCR_rabPAF assay. It is designed to make measurements of radioligand binding, a form of binding reporter, as detected with scintillation counting signals by Filter-based radiodetection technology.Data from the assay component NVS_GPCR_rabPAF was analyzed into 1 assay endpoint. This assay endpoint, NVS_GPCR_rabPAF, was analyzed in the positive analysis fitting direction relative to DMSO as the negative control and baseline of activity. Using a type of binding reporter, loss-of-signal activity can be used to understand changes in the binding as they relate to the gene PTAFR. Furthermore, this assay endpoint can be referred to as a primary readout, because the performed assay has only produced 1 assay endpoint. To generalize the intended target to other relatable targets, this assay endpoint is annotated to the gpcr intended target family, where the subfamily is rhodopsin-like receptor.
(§2) Binding assays used specific radioligands (tritiated, iodinated) with non-radioactive competitive displacement ligands in agonist or antagonist protocols (as indicated) and various reference compounds and inhibitors to titrate specific binding to receptors and transporters. Most enzyme assays (CYPs, kinases, phosphatases, proteases, HDACs) used recombinant protein and specific substrates (fluorescence mostly, some colorimetric and radioactive) and inhibitors, followed by a biochemical separation of substrate and product. All assays for the biochemical HTS were initially run in duplicate at a single concentration (10 uM for CYP450 assays and 25 uM for all others). […] Each assay was run with positive and negative controls, and concurrent controls on every plate. The follow-up (secondary) screen tested active chemical-pairs in concentration series, as well as a few additional assays not tested in the primary screen, some selected negative inactives, and several cases re-run in the concentration series for confirmatory purposes.

AC50, active:
CCC(C)N(C)C(=O)c1cc2ccccc2c(-c2ccccc2Cl)n1 (configuration not stated) 7.29 µM, COC(=O)[C@H]1[C@H]2C[C@@H]3c4[nH]c5cc(OC)ccc5c4CCN3C[C@H]2C[C@@H](OC(=O)c2cc(OC)c(OC)c(OC)c2)[C@@H]1OC 5.47 µM, CCc1cc(C2=C(C(=O)O)N(c3ccccc3C(F)(F)F)S(=O)(=O)c3ccccc32)cc2c1OCO2 4.11 µM, CCN(CC)CCOc1ccc(C(=C(Cl)c2ccccc2)c2ccccc2)cc1 4.76 µM

system: 5-hydroxytryptamine receptor 2C (pig); assay: NVS_GPCR_p5HT2C: NovaScreen (NVS) G Protein-Coupled Receptor Assay for pig Serotonin, 5-Hydroxytryptamine Receptor 2C (5HT2C) (AID 2283288)
Procedure: as §1, with “NVS_GPCR_p5HT2C” for “NVS_GPCR_rabPAF”, “Pig choroid plexus membranes” for “Rabbit platelets”, “plate.NVS_GPCR_p5HT2C” for “plate.NVS_GPCR_rabPAF”, “NVS_GPCR_p5HT2C,” for “NVS_GPCR_rabPAF,”, “HTR2C.” for “PTAFR.”
as §2

outcome, inactive:
COC(=O)[C@H]1[C@H]2C[C@@H]3c4[nH]c5cc(OC)ccc5c4CCN3C[C@H]2C[C@@H](OC(=O)c2cc(OC)c(OC)c(OC)c2)[C@@H]1OC, C=CCc1ccc(OC)c(OC)c1, S=c1[nH]c2ccccc2s1, CC(COCC(C)OC(=O)c1ccccc1)OC(=O)c1ccccc1 (configuration not stated)

AC50, active:
CN(C)C(=O)NC1(c2ccccc2)CCN(CC[C@@]2(c3ccc(F)c(F)c3)CN(C(=O)c3ccccc3)CCO2)CC1 16.7 µM, CSc1ccc(Oc2ccc(S(N)(=O)=O)cc2CN(C)C)cc1C 19.2 µM, CCN(CC)CCOc1ccc(C(=C(Cl)c2ccccc2)c2ccccc2)cc1 21 µM and 5.8 µM and 15.9 µM, CN(C)C(=O)NC1(c2ccccc2)CCN(CCC[C@]2(c3ccc(Cl)c(Cl)c3)CCCN(C(=O)c3ccccc3)C2)CC1 2.57 µM, CCc1nc(N)nc(N)c1-c1ccc(Cl)cc1 7.09 µM

target: rat Adrenergic, Alpha 1, Non-selective Receptor (Adra1), Adra1a (gene 29412) (UniProt P43140); assay: NVS_GPCR_rAdra1_NonSelective: NovaScreen (NVS) G Protein-Coupled Receptor Assay for rat Adrenergic, Alpha 1, Non-selective Receptor (Adra1) (AID 2283289)
Sequence (P43140 whole entry, looked up): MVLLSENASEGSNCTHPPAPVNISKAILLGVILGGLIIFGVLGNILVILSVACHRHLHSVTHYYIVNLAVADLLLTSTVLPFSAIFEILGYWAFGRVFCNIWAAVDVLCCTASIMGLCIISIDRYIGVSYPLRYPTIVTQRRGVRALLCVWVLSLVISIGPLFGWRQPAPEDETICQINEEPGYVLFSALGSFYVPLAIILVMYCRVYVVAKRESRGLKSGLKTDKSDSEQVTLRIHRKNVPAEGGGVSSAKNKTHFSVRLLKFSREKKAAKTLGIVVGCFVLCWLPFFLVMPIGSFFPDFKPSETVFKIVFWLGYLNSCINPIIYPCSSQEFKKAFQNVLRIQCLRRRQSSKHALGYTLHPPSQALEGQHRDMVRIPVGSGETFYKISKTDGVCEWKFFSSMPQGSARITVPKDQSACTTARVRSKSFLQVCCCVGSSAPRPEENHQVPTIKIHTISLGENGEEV
How it was run: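 Chemicals first screened in duplicate at 25 uM, then actives tested in concentration series up to 50 uM. Binding measured as displacement of radioligand from rat forebrain membrane receptors, 1 h, filtration with scintillation readout; DMSO baseline.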

outcome, inactive:
NC(=Nc1ccccc1)Nc1ccccc1, Cc1ccc(C(C)(C)C)c(O)c1, O=C(N[C@@H](c1ccccc1)[C@@H]1CCCCN1)c1cccc(C(F)(F)F)c1Cl, O=C(O)c1[nH]n(-c2ccc(S(=O)(=O)O)cc2)c(=O)c1N=Nc1ccc(S(=O)(=O)O)cc1

AC50, active:
CSc1ccc(Oc2ccc(S(N)(=O)=O)cc2CN(C)C)cc1C 1.08 µM, CCN(CC)CCOc1ccc(C(=C(Cl)c2ccccc2)c2ccccc2)cc1 7.75 µM, CN(C)C(=O)NC1(c2ccccc2)CCN(CCC[C@]2(c3ccc(Cl)c(Cl)c3)CCCN(C(=O)c3ccccc3)C2)CC1 6.25 µM, CCc1nc(N)nc(N)c1-c1ccc(Cl)cc1 8.12 µM

target: human Opioid Receptor Mu (Opiate Mu), OPRM1 (gene 4988) (UniProt P35372); assay: NVS_GPCR_hOpiate_mu: NovaScreen (NVS) G Protein-Coupled Receptor Assay for human Opioid Receptor Mu (Opiate Mu) (AID 2283290);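 further: hits lower bound tracer signal versus DMSO meaning displacement of the ligand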
Sequence (P35372 whole entry, looked up): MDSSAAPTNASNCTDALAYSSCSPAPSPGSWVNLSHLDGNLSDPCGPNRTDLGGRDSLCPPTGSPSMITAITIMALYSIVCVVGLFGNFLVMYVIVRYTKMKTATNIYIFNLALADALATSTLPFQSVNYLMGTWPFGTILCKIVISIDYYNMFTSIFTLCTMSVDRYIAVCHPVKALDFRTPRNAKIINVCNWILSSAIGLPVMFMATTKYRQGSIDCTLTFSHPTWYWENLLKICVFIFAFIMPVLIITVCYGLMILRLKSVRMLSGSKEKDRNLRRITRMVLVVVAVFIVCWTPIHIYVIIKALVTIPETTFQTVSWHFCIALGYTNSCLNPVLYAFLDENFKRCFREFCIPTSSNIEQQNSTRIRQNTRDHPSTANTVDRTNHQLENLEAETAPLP
How it was run: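 CHO-derived receptor protein, cell-free; radioligand displacement, filtration + scintillation counting, read at 2.5 h. DMSO = negative control/baseline. Primary: 25 uM single conc, duplicate; secondary: concentration series.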

outcome, inactive:
Oc1ccccc1O, S=c1[nH]c2ccccc2s1, CCCCC(CC)COP(=O)(OCC(CC)CCCC)OCC(CC)CCCC (configuration not stated), CC(=O)O[C@]1(C(C)=O)CC[C@H]2[C@@H]3C=C(Cl)C4=CC(=O)[C@@H]5C[C@@H]5[C@]4(C)[C@H]3CC[C@@]21C, Cc1occc(=O)c1O, Nc1nc(=S)c2[nH]cnc2[nH]1

AC50, active:
CCCCCCCCCCCCCCOS(=O)(=O)O 8.03 µM, COC(=O)[C@H]1[C@H]2C[C@@H]3c4[nH]c5cc(OC)ccc5c4CCN3C[C@H]2C[C@@H](OC(=O)c2cc(OC)c(OC)c(OC)c2)[C@@H]1OC 7.12 µM, COc1ccc(OC(F)(F)F)cc1CN[C@H]1CCCN[C@H]1c1ccccc1 7.3 µM, CN(C)C(=O)NC1(c2ccccc2)CCN(CC[C@@]2(c3ccc(F)c(F)c3)CN(C(=O)c3ccccc3)CCO2)CC1 14.9 µM, CSc1ccc(Oc2ccc(S(N)(=O)=O)cc2CN(C)C)cc1C 8.3 µM, CN(C)CCCN1c2ccccc2Sc2ccc(Cl)cc21 10.3 µM, CC(=O)O[C@]1(C(C)=O)CC[C@H]2[C@@H]3C=C(Cl)C4=CC(=O)[C@@H]5C[C@@H]5[C@]4(C)[C@H]3CC[C@@]21C 474 nM and 612 nM, O=C(N[C@@H](c1ccccc1)[C@@H]1CCCCN1)c1cccc(C(F)(F)F)c1Cl 10.8 µM, CN(C)C(=O)NC1(c2ccccc2)CCN(CCC[C@]2(c3ccc(Cl)c(Cl)c3)CCCN(C(=O)c3ccccc3)C2)CC1 3.14 µM, Oc1ccc(O)cc1 15.3 µM

target: rat Serotonin, 5-Hydroxytryptamine Receptor (5HT), Non-Selective Binding, Htr1a (gene 24473) (UniProt P19327); assay: NVS_GPCR_r5HT_NonSelective: NovaScreen (NVS) G Protein-Coupled Receptor Assay for rat Serotonin, 5-Hydroxytryptamine Receptor (5HT), Non-Selective Binding (AID 2283295)
Sequence (P19327 whole entry, looked up): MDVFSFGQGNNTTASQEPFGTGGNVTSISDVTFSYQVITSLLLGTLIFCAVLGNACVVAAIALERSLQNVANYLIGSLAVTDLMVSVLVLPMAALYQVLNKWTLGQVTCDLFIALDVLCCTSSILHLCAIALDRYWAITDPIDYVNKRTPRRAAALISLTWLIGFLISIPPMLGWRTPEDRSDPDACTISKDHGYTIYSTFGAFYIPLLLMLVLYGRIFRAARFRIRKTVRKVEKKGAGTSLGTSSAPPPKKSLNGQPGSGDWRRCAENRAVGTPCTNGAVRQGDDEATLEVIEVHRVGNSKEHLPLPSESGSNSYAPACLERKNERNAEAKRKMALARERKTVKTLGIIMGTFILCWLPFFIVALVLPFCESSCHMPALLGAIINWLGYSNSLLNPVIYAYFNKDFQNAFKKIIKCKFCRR
How it was run: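 Rat cortex membrane preparation incubated 1 h with radioligand and test chemical; bound radioactivity counted after filtration. Screening began in duplicate at 25 uM with concentration-series follow-up; fitting relative to DMSO.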

outcome, inactive:
Cc1cc(SC2=C(O)C[C@@](CCc3ccc(N)cc3)(C(C)C)OC2=O)c(C(C)(C)C)cc1CO, CCCCc1nc2cccnc2n1Cc1ccc(-c2ccccc2-c2nnn[nH]2)cc1, CN(C)C(=O)NC1(c2ccccc2)CCN(CCC[C@]2(c3ccc(Cl)c(Cl)c3)CCCN(C(=O)c3ccccc3)C2)CC1

AC50, active:
COc1ccc(OC(F)(F)F)cc1CN[C@H]1CCCN[C@H]1c1ccccc1 12.1 µM, CN(C)C(=O)NC1(c2ccccc2)CCN(CC[C@@]2(c3ccc(F)c(F)c3)CN(C(=O)c3ccccc3)CCO2)CC1 5.72 µM, CSc1ccc(Oc2ccc(S(N)(=O)=O)cc2CN(C)C)cc1C 13.5 µM, CN(C)CCCN1c2ccccc2Sc2ccc(Cl)cc21 0.331 µM, O=C(N[C@@H](c1ccccc1)[C@@H]1CCCCN1)c1cccc(C(F)(F)F)c1Cl 2.1 µM, CCN(CC)CCOc1ccc(C(=C(Cl)c2ccccc2)c2ccccc2)cc1 21 µM, CCc1nc(N)nc(N)c1-c1ccc(Cl)cc1 11.6 µM
